Bioassay records as filed in PubChem BioAssay.
GPR151 ag: activators of human GPR151, primary screen, cell-based, PathHunter beta-arrestin, luminescence | G-protein coupled receptor 151 (Homo sapiens), Q8TDV0 | PathHunter beta-arrestin GPR151 cells | activation, % at 11.2 µM | 650,000 compounds, 1% hits; in the data active = activation above about 4.9%;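 also: 0% = median of compound wells and 100% = cells with positive control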
TEAD-YAP inh: TEAD-YAP interaction inhibition, primary screen, TEAD-YAP interaction inhibitor project, luminescence, HEK-TIYL cells. 640,000 compounds, 1.4% hits. inhibition, % at 9.12 µM. AID 1259422, 2018. TEAD-Gal4/YAP UAS-luciferase luminescence; in the data active = inhibition above about 32%;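 also: 0% = median of test compound wells and 100% = reference inhibitor wells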
FBW7 act: FBW7 E3 ligase activators, primary screen, biochemical, AlphaScreen, human | AlphaScreen FBW7–phospho-cyclin E peptide binding, activator screen | normalized activity (activation), % at 26.1 µM | F-box/WD repeat-containing protein 7 (Homo sapiens), Q969H0 | 650,000 compounds, 0.13% hits; in the data active = normalized activity above about 1.9%;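 also: purified mutant Fbw7 with reduced substrate affinity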
MITF inh: MITF inhibitors, primary screen, biochemical, AlphaScreen, human | AlphaScreen MITF homodimerization, bead proximity signal | inhibition, % at 2.6 µM | 650,000 compounds, 0.91% hits | Microphthalmia-associated transcription factor (Homo sapiens), O75030; in the data active = inhibition above about 50%;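 also: 0% = vehicle wells with protein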
Target sequence (O75030 whole entry, looked up): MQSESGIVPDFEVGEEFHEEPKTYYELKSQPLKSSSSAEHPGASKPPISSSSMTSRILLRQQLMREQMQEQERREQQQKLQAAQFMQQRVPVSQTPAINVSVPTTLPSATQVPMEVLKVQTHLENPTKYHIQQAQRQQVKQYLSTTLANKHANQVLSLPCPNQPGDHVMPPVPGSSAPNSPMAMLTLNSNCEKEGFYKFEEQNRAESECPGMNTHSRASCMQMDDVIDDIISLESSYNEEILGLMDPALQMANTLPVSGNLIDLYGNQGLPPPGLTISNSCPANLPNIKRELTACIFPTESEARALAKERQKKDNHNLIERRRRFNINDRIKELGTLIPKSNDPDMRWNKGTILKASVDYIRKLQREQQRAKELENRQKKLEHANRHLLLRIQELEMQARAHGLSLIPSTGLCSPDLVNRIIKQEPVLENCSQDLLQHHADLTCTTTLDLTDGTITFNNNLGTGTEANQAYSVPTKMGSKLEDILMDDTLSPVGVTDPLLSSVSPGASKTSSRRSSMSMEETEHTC
Starred values were filed as active, the others as inactive; . = not tested or not shown; ! = not confirmed by another sample. Sampled rows, rich in hits. Any-hit rate of the full collection: about 3.5%.

SMILES | GPR151 ag | TEAD-YAP inh | FBW7 act | MITF inh
CCOc1ccc(C(=O)CSc2nnc(-c3ccccc3N)n2C)cc1 | 3 | -11 | 0 | -1
Cc1cccc(NC(=O)CSc2nc(N)c(NC(=O)c3ccco3)c(=O)[nH]2)c1 | 0 | 3 | 0 | -2
N/C(=N\N=C/c1ccc(O)cc1O)c1ccccn1 | -5 | 84* | -1 | 20
N#C/C(=C\c1ccc(I)cc1)c1nc(-c2ccc(Cl)c(Cl)c2)cs1 | 0 | 8 | 0 | -4
CCOC(=O)N1CCc2c(sc(NC(=O)CCOc3ccccc3)c2C#N)C1 | -1 | 38* | 0 | -2
COc1cc(/C(C)=N/NC(=O)c2cc(-c3cccc4ccccc34)n[nH]2)ccc1O | 0 | -49 | 1 | 9
CC(=O)Nc1cccc(-c2cnc3c(NCCc4cccnc4)nccn23)c1 | -2 | 65* | 0 | 13
Nc1ncnc(N2CCCC2)c1[N+](=O)[O-] | 3 | 33* | 0 | 5
CC(=O)Nc1ccc(OCC(=O)c2cc(C)n(CCc3ccc(F)cc3)c2C)cc1 | -1 | 1 | 0 | 1
CNC(=O)c1ccccc1Nc1cc(NC(=O)Cc2ccccc2)ncc1C(F)(F)F | 3 | 72* | 0 | -24
COc1ccc(C(=O)[C@@H]2[C@@H](c3ccc(OC)cc3)C(C#N)(C#N)[C@H]3C=Cc4ccccc4N23)cc1 | 3 | 63* | 0 | 21
COc1ccc(-c2nc(NCCO)c3ncn(-c4ccccc4)c3n2)cn1 | -1 | 73* | 0 | 7
COc1cc(/C=N/NC(=O)c2cccc(Br)c2)ccc1O | -1 | -18 | 0 | -2
COC(=O)CCNC(=O)NC(CCC(C)C)c1c(-n2cccc2)sc2c1CCN(C)C2 (stereo unspecified) | 2 | -6 | 0 | -3
O=C(NCCNc1ccc(Cl)cc1[N+](=O)[O-])c1cc(F)c(F)cc1Cl | 0 | -12 | 0 | 18
CC(C)Oc1ccc(/C=C/c2ccc3cccc(O)c3n2)cc1 | -9 | 80* | 0 | 5
COc1ccc(N2C(N)=C(C#N)C(c3cc(OC)c(OC)c(OC)c3)C3=C2CCCC3=O)cc1 (stereo unspecified) | 1 | 54* | 0 | 8
O=C(N/N=C/c1ccc(Br)cc1)C1COc2ccccc2O1 (stereo unspecified) | 0 | 37* | 0 | -5
CCOC(=O)c1cccc(NC(=O)CCC2CCCCC2)c1 | -1 | -9 | 2.1* | 12
CCc1ccc(C(N)CC(=O)O)cc1Br (stereo unspecified) | 1 | 6 | 0 | 0
COc1ccc(N2CCN(C(=O)CN(c3ccccc3C)S(C)(=O)=O)CC2)cc1 | -1 | 1 | 0 | 72*
COc1cccc(OC)c1C(=O)Nc1nc2ccc3sc(C)nc3c2s1 | -1 | -8 | 0 | 12
Cc1cc(NC(=O)/C=C/c2ccccc2)ccc1O | -1 | 73* | 0 | -12
COC(=O)C1=C(N)OC2=C(C(=O)CC(C)(C)C2)C1c1ccccc1Cl (stereo unspecified) | -1 | 4 | 0 | 3
CCNc1ncc(C)c(NCc2cccc(C(F)(F)F)c2)n1 | 3 | 23 | 0 | -5
SMILES | GPR151 ag | TEAD-YAP inh | FBW7 act | MITF inh
Cc1nc2c(c(=O)[nH]1)CCN(Cc1cccn1C)C2 | -1 | 3 | 0 | 1
CCCc1ccc(Oc2c(C(F)(F)F)oc3cc(OC(C)=O)ccc3c2=O)cc1 | -3 | 83* | 0 | 10
Cc1ncn(-c2ccc(Nc3ncc4cccc(-n5ccnc5)c4n3)cc2)n1 | 0 | 38* | 5.7* | 5
COc1cc(CNc2ccnc3c(-c4cccc(F)c4)cnn23)cc(OC)c1OC | 1 | 4 | 1.9* | 9
Fc1cc(-c2ccnc(Nc3ccc(-n4cnc(C(F)(F)F)n4)cc3)n2)cc(N2CCN(C3CC3)CC2)c1 | -1 | 9 | 0 | 13
O=C(Cn1c(=O)n(Cc2ccccn2)c(=O)c2ncccc21)c1ccc(Cl)c(Cl)c1 | 2 | 3 | 0 | -6
CC(C)Nc1ncnc2c1c(-c1ccccc1)cn2-c1cccc(Cl)c1 | -2 | -37 | 0 | -11
O=C(NCc1cccc(C(F)(F)F)c1)c1ccc2nc(Nc3cnccn3)sc2c1 | 0 | -9 | 0 | 2
C=CC1=C(C)c2cc3[n-]c(cc4nc(cc5[n-]c(cc1n2)c(C)c5CCC(=O)O)C(CCC(=O)O)=C4C)c(C)c3C=C.[Zn+2] | -1 | . | 0 | 26
O=C(O)c1ccccc1C(=O)Nc1nc(-c2ccc(Br)cc2)cs1 | 1 | 4 | 2.1* | 0
CCOc1cc(Br)cc(/C=N/NC(=O)c2cccnc2)c1O | 0 | 78* | -1 | 53*
CCOC(=O)Cn1nc(-c2ccccc2)c2cnc3cc4c(cc3c21)OCO4 | 0 | -4 | 0 | -4
COc1cc(Nc2nc(NCCN3CCOCC3)nc3c2ncn3-c2ccsc2)cc(OC)c1OC | -1 | 6 | 0 | 2
CCOC(=O)c1c(NC(=O)COc2ccc(CC)cc2)sc2c1CCC2 | 0 | -8 | 1 | 2
O=C1CCCN1CCCNc1nc(Nc2ccccn2)nc2c1ncn2-c1ccsc1 | 2 | 53* | 0 | -12
Cc1cncc2cccc(NC3CCNC3)c12 (stereo unspecified) | 0 | 69* | 0 | 8
CCCCCNS(=O)(=O)c1ccc(OC)c(I)c1 | 1 | 2 | 0 | -4
Cc1nc2nc(-c3cccs3)cn2nc1C | -5 | -23 | 0 | 6
CCN(c1ncnc(N)c1[N+](=O)[O-])C1CCCCC1 | 0 | 51* | 0 | 21
COc1cccc(C(=O)Nc2cccc(OC(=O)c3ccc(Br)cc3)c2)c1 | -2 | 44* | 0 | 3
Nc1ncnc2c1ncn2[C@@H]1O[C@H](CO)[C@@H](O)[C@H]1O | 1 | -9 | 0 | -7
COC(=O)c1ccc(Br)c(S(=O)(=O)N2CCCCC2)c1 | -1 | 7 | 1.9* | 13
CC(=O)Oc1ccc2cc(NC(=O)c3cccc(C)c3)c(=O)oc2c1 | -3 | 38* | 0 | 4
COc1cc(S(=O)(=O)NCc2ccccn2)ccc1Cl | 2 | 37* | 0 | 2
COc1ccccc1NC(c1cccnc1)c1ccc2cccnc2c1O (stereo unspecified) | 0 | 3 | -2 | 76*
CCOC(=O)N1CCC(NC(=O)c2ccc(N3CC4CC(C3)c3cccc(=O)n3C4)c(NC(=O)c3ccc(N(CC)CC)cc3)c2)CC1 (stereo unspecified) | 2 | 11 | 0 | -3
O=C(Nc1cc(=O)[nH]c(=O)[nH]1)c1cc(Cl)ccc1Cl | 1 | 52* | 0 | 7
COc1ccccc1C1C(C#N)=C(N)OC2=C1C(=O)CC(c1ccccc1)C2 (stereo unspecified) | 1 | -11 | 0 | 9
O=C(Cn1ncc2ccccc21)NCc1cccc(Br)c1 | -1 | -42 | 0 | -10
